These results are taken from PubChem BioAssay (NCI).

Among the test systems are SR leukemia; RPMI-8226 leukemia; OVCAR-8 ovarian; OVCAR-5 ovarian; OVCAR-4 ovarian; SK-OV-3 ovarian; IGROV1 ovarian; OVCAR-3 ovarian; HS 578T breast; NCI/ADR-RES ovarian; T-47D breast; BT-549 breast; MDA-MB-435 melanoma; SW-620 colon; MCF7 breast; HCT-116 colon; HCC-2998 colon; KM12 colon.
Common to all, as to experiment: NCI-60 one-dose screen, 48 h (100 = growth as untreated, 0 = no growth, -100 = all killed)
Conditions in all cases: 10 µM unless noted

Compounds without any hit were thinned out: in the full panel of roughly 83,000, 20% have a hit.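 Activity criterion: percent growth below 10, measured after cells in 96-well plates were exposed to a single compound concentration for 48 hours.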 Values without a mark were called inactive. Active and inactive are the calls of the source.

For `CCCCC1COc2cccc3c2N1C=C/C3=C\C(=O)N(C)c1cccc(Cl)c1` (centres undefined), the growth is 94.9% in the experiment with SR leukemia; 92.3% in the experiment on RPMI-8226 leukemia; 97.1% with OVCAR-8 ovarian; 102% with OVCAR-5 ovarian; 72.8% in the experiment on OVCAR-4 ovarian; 95.3% in the experiment with SK-OV-3 ovarian. The growth with IGROV1 ovarian is 103%; with OVCAR-3 ovarian, 96.4%; in the experiment on HS 578T breast it was 99.8%; in the experiment with NCI/ADR-RES ovarian, 97.7%; with T-47D breast, 88.7%; with BT-549 breast, 107%. The growth is 101% in the experiment with MDA-MB-435 melanoma; 102% in the experiment with SW-620 colon; 104% in the experiment on MCF7 breast; 91.2% with HCT-116 colon; 111% in the experiment on HCC-2998 colon; 105% with KM12 colon.
Take `COC(=O)/C=C1/SC(N2N=C(c3cccs3)CC2c2ccc(F)cc2)=NC1=O` (centres undefined): the growth in the experiment on SR leukemia is 7.77% (active); in the experiment with RPMI-8226 leukemia it was -24.2% (active); in the experiment on OVCAR-8 ovarian, 44.1%; in the experiment with OVCAR-5 ovarian, 79.1%; with OVCAR-4 ovarian, 84.8%; with SK-OV-3 ovarian, 89.2%. Besides, the growth with IGROV1 ovarian is 32.3%; in the experiment with OVCAR-3 ovarian, 11.5%; in the experiment with HS 578T breast, 84.6%; in the experiment on NCI/ADR-RES ovarian it was 51.9%; with T-47D breast, 38.9%; with BT-549 breast, 66.1%. The growth in the experiment on MDA-MB-435 melanoma is 43.2%; in the experiment with SW-620 colon, 3.45% (active); in the experiment with MCF7 breast, 10.1%; with HCT-116 colon it was -15.3% (active); in the experiment with HCC-2998 colon, 33.7%; in the experiment with KM12 colon, 30.5%.
With `[2H]C([2H])([2H])Oc1cc(F)ccc1/C=C/C(=O)/C=C(/C=C/c1ccc(F)cc1OC([2H])([2H])[2H])OB(F)F`, the growth was 41.7% in the experiment on SR leukemia; 3.53% (active) with RPMI-8226 leukemia; 4.99% (active) in the experiment on OVCAR-8 ovarian; 104% in the experiment on OVCAR-5 ovarian; 17.5% with OVCAR-4 ovarian; 101% with SK-OV-3 ovarian. The growth with IGROV1 ovarian is 12%; with OVCAR-3 ovarian, 10.5%; in the experiment with HS 578T breast it was 46.3%; with NCI/ADR-RES ovarian, 1.89% (active); in the experiment with T-47D breast it was 33.1%; in the experiment with BT-549 breast, 36.8%. The growth was 16.5% in the experiment with MDA-MB-435 melanoma; 22.3% in the experiment on SW-620 colon; 20.1% with MCF7 breast; -11.1% (active) in the experiment with HCT-116 colon; 56% in the experiment with HCC-2998 colon; 61.6% in the experiment with KM12 colon.
As for `CCN(CC)CCCN1C(=O)c2c(c(C)c3c(oc4cc(OC)ccc43)c2C)C1=O`, the growth in the experiment on SR leukemia was -4.78% (active); in the experiment with RPMI-8226 leukemia, 91.6%; with OVCAR-8 ovarian, 17%; in the experiment with OVCAR-5 ovarian, 85%; in the experiment with OVCAR-4 ovarian it was 111%; with SK-OV-3 ovarian it was 129%. Also, the growth with IGROV1 ovarian was 86.6%; in the experiment on OVCAR-3 ovarian, 110%; in the experiment with HS 578T breast, 108%; in the experiment with NCI/ADR-RES ovarian it was 96%; with T-47D breast, 112%; with BT-549 breast, 98.8%. Besides, the growth in the experiment with MDA-MB-435 melanoma is 103%; in the experiment on SW-620 colon, 87.3%; in the experiment on MCF7 breast it was -14.7% (active); in the experiment on HCT-116 colon it was 74.3%; in the experiment on HCC-2998 colon, 98.1%; in the experiment on KM12 colon, 96.9%.
`C#CCOCC1CN(C)C(=O)O1` (centres undefined): the growth in the experiment on SR leukemia is 69.7%; in the experiment on RPMI-8226 leukemia it was 110%; in the experiment on OVCAR-8 ovarian it was 94.1%; in the experiment with OVCAR-5 ovarian, 126%; in the experiment on OVCAR-4 ovarian, 116%; in the experiment on SK-OV-3 ovarian it was 133%. The growth with IGROV1 ovarian was 108%; in the experiment with OVCAR-3 ovarian, 109%; in the experiment on HS 578T breast, 109%; in the experiment with NCI/ADR-RES ovarian it was 109%; in the experiment with T-47D breast, 126%; in the experiment with BT-549 breast, 131%. Also, the growth with MDA-MB-435 melanoma was 101%; with SW-620 colon, 97%; in the experiment with MCF7 breast, 90.2%; with HCT-116 colon, 119%; with HCC-2998 colon it was 109%; in the experiment on KM12 colon it was 107%.
In the case of `COc1ccc(C2Nc3nc(SC)nc(N)c3N=C3c4ccccc4CCC32)cc1` (centres undefined), the growth with SR leukemia is 66%; with RPMI-8226 leukemia it was 67.5%; with OVCAR-8 ovarian, 70.5%; with OVCAR-5 ovarian it was 107%; in the experiment with OVCAR-4 ovarian, 53.9%; in the experiment with SK-OV-3 ovarian it was 97%. Moreover, the growth in the experiment with IGROV1 ovarian was 55.2%; with OVCAR-3 ovarian, 65.2%; in the experiment with HS 578T breast, 97.1%; in the experiment on NCI/ADR-RES ovarian, 56.2%; in the experiment with T-47D breast, 80%; in the experiment on BT-549 breast, 105%. Also, the growth in the experiment with MDA-MB-435 melanoma was 93.2%; in the experiment with SW-620 colon, 76.1%; in the experiment on MCF7 breast it was 62.9%; in the experiment with HCT-116 colon, 51.5%; with HCC-2998 colon, 103%; with KM12 colon it was 85.9%.
On to `CN(C)CCCn1c2c(c3ccc(N4CCNCC4)cc3c1=O)C(=O)c1ccccc1-2`, for which the growth in the experiment with SR leukemia is -16.4% (active); with RPMI-8226 leukemia, -32.4% (active); with OVCAR-8 ovarian, -8.9% (active); in the experiment with OVCAR-5 ovarian, 16.5%; in the experiment with OVCAR-4 ovarian it was -22.9% (active); with SK-OV-3 ovarian, 6.3% (active). In addition, the growth in the experiment on IGROV1 ovarian was 5.77% (active); in the experiment with OVCAR-3 ovarian, -0.802% (active); in the experiment with HS 578T breast it was 49.1%; with NCI/ADR-RES ovarian, -13.8% (active); in the experiment on T-47D breast it was 44%; in the experiment on BT-549 breast, 54.2%. Also, the growth in the experiment on MDA-MB-435 melanoma is 20%; in the experiment on SW-620 colon, -21.6% (active); in the experiment with MCF7 breast, -28.2% (active); with HCT-116 colon, -89.1% (active); in the experiment with HCC-2998 colon, -68.9% (active); in the experiment with KM12 colon, -32.1% (active).
Consider `CC(=O)N1N=C(c2ccc(F)cc2)CC1c1sc(N(C)Cc2ccccc2)nc1Cl` (centres undefined), for which the growth was 94.6% in the experiment on SR leukemia; 75.2% in the experiment on RPMI-8226 leukemia; 105% in the experiment on OVCAR-8 ovarian; 109% with OVCAR-5 ovarian; 88.7% in the experiment with OVCAR-4 ovarian; 101% in the experiment on SK-OV-3 ovarian. For the same compound, the growth with IGROV1 ovarian is 96%; in the experiment with OVCAR-3 ovarian, 101%; in the experiment on HS 578T breast, 109%; in the experiment with NCI/ADR-RES ovarian, 92%; with T-47D breast it was 74.1%; in the experiment with BT-549 breast, 95.2%. Moreover, the growth with MDA-MB-435 melanoma is 96.5%; in the experiment on SW-620 colon, 99.4%; in the experiment on MCF7 breast, 76%; with HCT-116 colon it was 84.5%; in the experiment on HCC-2998 colon, 91.2%; in the experiment on KM12 colon, 92.4%.
